The whole screen tested about 310,000 compounds, of which about 410 (0.13%) were called active. Another 2% or so got no clear call; they are omitted. The rule behind the calls is not given here. These entries were drawn from the full list. Entries with a potency or affinity are not part of this list.
test: RSV antiviral activity via CPE protection, HEp-2 cells, primary 10 µM value included (AID 2391); conditions: RSV-induced CPE inhibition, at 10 µM, active compounds read high

CPE inhibition, inactive:
O=C(CNc1cccc2ccccc12)N/N=C/c1ccc([N+](=O)[O-])cc1 0.72%
COc1cc([N+](=O)[O-])cc(/C=N/NC(=O)C(C)Nc2cccc3ccccc23)c1O (stereo not drawn) 7.79%
Cc1cccnc1NC(=S)Nc1ccc(F)cc1F 1.49%
COC(=O)[C@@H]1[C@@H](C)N(Cc2ccccc2)C(=O)N[C@H]1c1cccc(C(F)(F)F)c1 3.75%
Cc1cc2nc3n(c2cc1C)CCCN3 5.29%
O=C(Nc1sc(-c2ccccc2)cc1C(=O)O)c1ccccc1 7.6%
CCOC(=O)c1cc(-c2ccccc2)sc1NC(=O)C(C)(C)C 0.09%
COc1ccc(-c2cc(-c3ccc(C)cc3)nc(SCc3nnc(-c4ccccc4)o3)c2C#N)cc1OC 2.51%
Cc1ccc(OCCOC(=O)c2cccc(S(=O)(=O)N3CC(C)OC(C)C3)c2)cc1 (stereo not drawn) 3.28%
COc1cccc(-n2c(C)cc(/C=C3/C(=N)N4C(=NC3=O)SN=C4S(C)(=O)=O)c2C)c1 16.5%
COc1ccc(-n2c(C)cc(/C=C3\C(=N)N4N=C(CC(=O)N5CCOCC5)SC4=NC3=O)c2C)cc1 3.44%
COc1ccc(OC)c(-n2c(C)cc(/C=C3\C(=N)N4N=C(CC(=O)N5CCOCC5)SC4=NC3=O)c2C)c1 17%
Cc1cc(/C=C2/C(=N)N3C(=NC2=O)SN=C3S(C)(=O)=O)c(C)n1-c1ccc(F)cc1 7.04%
Cc1cc(/C=C2\C(=N)N3N=C(CC(=O)N4CCOCC4)SC3=NC2=O)c(C)n1-c1ccccc1 7.24%
COc1ccc(/C=C2\C(=N)N3N=C(CC(=O)N4CCOCC4)SC3=NC2=O)cc1 -0.02%
CCC1=NN2C(=N)/C(=C\c3cccn3-c3ccc(OC)cc3)C(=O)N=C2S1 5.71%
O=C(N/N=C/c1ccc(Cl)cc1)C(=O)N1CCCCCC1 -0.12%
O=C(NCc1ccco1)/C(=C\c1cccs1)NC(=O)c1ccco1 -0.55%
Nc1nc(N2CCCCC2)nc(N2CCCCC2)n1 0.85%
NS(=O)(=O)c1ccc(CNS(=O)(=O)c2ccc3c(c2)OCCO3)cc1 2.01%
Cc1cc(=O)oc2cc(NC(=O)c3cccc(F)c3)ccc12 4.53%
Clc1ccc(-n2c(SCc3nc4ccccc4[nH]3)nnc2-c2ccncc2)cc1 0.34%
CC(=O)NC(c1ccc(F)cc1)c1cccnc1 (stereo not drawn) 1.45%
CCc1nc(SCC(=O)c2cccc([N+](=O)[O-])c2)n[nH]1 1.44%
COC(=O)C1=C(C)N(Cc2ccccc2)C(=O)N[C@H]1c1cccc(F)c1 3.4%
CCN1C(=O)N[C@@H](c2ccc(Br)cc2)C(C(=O)OC)=C1C 5.67%
COC(=O)C1=C(C)N(Cc2ccccc2)C(=S)N[C@H]1c1ccccc1 14.1%
CCN1C(=O)N[C@H](c2ccc(Br)cc2)C(C(=O)OC)=C1C 0.05%
CC(=O)C1=C(C)N(Cc2ccccc2)C(=O)N[C@@H]1c1cccc(C(F)(F)F)c1 0.41%
CC(=O)C1=C(C)N(Cc2ccccc2)C(=O)N[C@H]1c1cccc(C(F)(F)F)c1 4.45%
O=C(CSc1nccc(=O)[nH]1)c1ccccc1Br 2.89%
COc1ccc(C)cc1NC(=O)CSc1nnnn1C1CCCC1 2.31%
Cc1cc(=O)[nH]c(NCc2ccc(Cl)cc2)n1 0.3%
Cc1ccsc1C(=O)NNC(=O)C1C2C=CC(C2)C1C(=O)O (stereo not drawn) 0.87%
COc1ccc(OCc2nnc(SCC(=O)Nc3cccc(Cl)c3)o2)cc1 2.31%
CSc1nnc(-c2sc3cc(Cl)ccc3c2Cl)n1C 14%
CCn1c(SC)nnc1-c1nnc(SC)n1CC 3.28%
O=C(Cn1nc(-c2ccccc2)c2ccccc2c1=O)Nc1ccc(F)cc1 2.89%
COc1ccc(CNC(=O)c2coc(=O)c3ccccc23)cc1 5.17%
COc1ccc(CNC(=O)c2coc(=O)c3ccccc23)c(OC)c1 -0.36%
C#CCn1c(S(=O)(=O)Cc2ccccc2Cl)nc(-c2ccccc2)c1-c1ccccc1 -0.31%
C#CCn1c(S(=O)(=O)Cc2ccc(OC)cc2)nc(-c2ccccc2)c1-c1ccccc1 3.68%
Cc1cc([N+](=O)[O-])nn1CCCC(=O)O 5.17%
CN(NC(=O)c1cccc(Cl)c1)c1nc(-c2ccccc2)nnc1C(F)(F)F 3.22%
CCN(CC(=O)Nc1cc(Cl)ccc1C)C(=O)CCOc1ccc(C)cc1 0.1%
CCN(CC(=O)Nc1cc(Cl)ccc1C)C(=O)CSCc1c(C)noc1C 16.3%
COc1cc(C(=O)NCC(=O)N/N=C/c2c(C)[nH]c3ccccc23)cc(OC)c1OC 3.1%
COc1ccc(C(=O)NCC(=O)N/N=C/c2c(C)[nH]c3ccccc23)cc1 6.54%
CC(=O)c1ccc(N2CCN(C(=O)c3nn(Cc4ccccc4)c(=O)c4ccccc34)CC2)cc1 5.5%
COc1ccc(NC(=O)Cn2nnc(-c3ccccc3NC(=O)c3ccco3)n2)cc1 0.17%
COc1ccccc1NC(=O)c1sc2ncn(Cc3cccc4ccccc34)c(=O)c2c1C 2.87%
COc1ccccc1N(CC(=O)Nc1ccc(F)c(F)c1)S(C)(=O)=O 0.09%
Nc1ccn([C@@H]2O[C@H](CO)[C@@H](O)C2O)c(=O)n1 (stereo partly drawn) -2.12%
Nc1ccn([C@@H]2O[C@H](CO)[C@@H](O)[C@@H]2O)c(=O)n1 -0.64%
O=c1[nH]c(=O)n(C2OC(CO)C(O)C2O)cc1Br (stereo not drawn) -0.14%
O=c1ccn([C@@H]2O[C@H](CO)[C@@H](O)[C@H]2O)c(=O)[nH]1 -0.56%
CCOc1ccccc1Nc1cc(C)nc2nnnn12 -1.74%
Cc1ccc(S(=O)(=O)[N-]c2nc3ccccc3nc2-n2cc[n+](CCC(C)C)c2)cc1 0.13%
COc1cc(NC(=S)N2CCN(Cc3ccccc3)CC2)cc(OC)c1 4.9%
Cc1cc(/C=C2/NC(=O)NC2=O)c(C)n1C 3.8%
Cc1cc(/C=C2/C(=O)NN(c3ccccc3)C2=O)c(C)n1-c1cccc(O)c1 1.07%
Cc1cc(/C=C2/NC(=O)NC2=O)c(C)n1-c1ccncc1 19.7%
Cc1cccc(-n2c(C)cc(/C=C3\NC(=O)NC3=O)c2C)c1 5.86%
Cc1cc(/C=C2/NC(=O)NC2=O)c(C)n1-c1ccccn1 2.98%
Cc1cc(/C=C2\C(=O)NN(c3ccccc3)C2=O)c(C)n1-c1ccccc1O -1.31%
O=C(NNC1=NS(=O)(=O)c2ccccc21)c1ccccc1Cl 1.71%
CC(CC(=O)NC1CCCCC1)S(=O)(=O)c1ccc2c(c1)CCN2C(=O)C1CC1 (stereo not drawn) 0.99%
CCC(=O)Nc1ccc(C(=O)CSc2nnc(-c3cccnc3)o2)cc1 -0.13%
COc1cc([N+](=O)[O-])ccc1NC(=O)CSc1ccccn1 4.53%
O=C(Nc1ccc(O)c2c(=O)cc(-c3ccccc3Cl)oc12)c1cccc(Cl)c1 -0.66%
CSc1cc(-c2ccc(Cl)cc2)c(C(=O)NN)s1 0.87%
COC(=O)c1nc(N)sc1C 1.76%
COc1ccc(S(=O)(=O)N2CC(C(=O)O)Oc3ccc(CC(=O)O)cc32)cc1 (stereo not drawn) 1.19%
O=C(Nc1ccc(N2CCCC2)c(Cl)c1)c1cccnc1 5.52%
O=C(Nc1ccc(N2CCOCC2)c(Cl)c1)c1cccnc1 4.29%
O=C(CSc1nnc2ccccn12)NC(=O)NC1CCCC1 0.11%
COc1cccc(OC)c1C(=O)Nc1ccc(C)cc1C(=O)c1ccccc1 6.46%
Cc1nc(CCNS(=O)(=O)c2cccnc2)cs1 -0.89%
COc1ccc(NC(=O)c2cn(-c3ccccc3)nc2-c2cc3ccccc3o2)cc1 14.1%
O=C(Nc1ccc([N+](=O)[O-])cc1)c1cn(-c2ccccc2)nc1-c1cc2ccccc2o1 0.46%
COc1cc(C=O)ccc1OCc1cccc(Br)c1 1.17%
CC(=O)Nc1cccc(NC(=O)c2cccc(S(=O)(=O)N3CCN(Cc4ccccc4)CC3)c2)c1 1.07%
O=C(Nc1ccc2c(c1)OCO2)[C@@H]1[C@@H]2C(=O)N(C3CCCCC3)C(=O)[C@@H]2C2c3ccccc3C=CN21 (stereo partly drawn) 2.62%
COc1ccc(C(C[N+](=O)[O-])c2c(C)cc3ccccn23)c(OC)c1 (stereo not drawn) 3.91%
COc1ccc(C(C[N+](=O)[O-])c2c(-c3ccccc3)cc3ccccn23)cc1 (stereo not drawn) 7.08%
COC(=O)CSc1nc2ccc(NC(=O)CSc3nnnn3Cc3ccccc3)cc2s1 1.43%
COc1ccccc1OCCOCCOc1c(C)cc(C)cc1Br 1.97%
CCOc1ccccc1CNC(=O)c1cc2occc2n1C 2.63%
CCOc1ccccc1CNC(=O)c1c([N+](=O)[O-])c(C)nn1C 0.22%
CCOc1ccccc1CNC(=O)c1cn(C)c(=O)c2c1c1ccccc1n2C 6.47%
COc1ccccc1CNC(=O)c1oc2ccccc2c1C 1.89%
CCOc1ccccc1CNC(=O)Cn1c(=O)oc2ccccc21 -0.15%
COc1ccccc1CNC(=O)c1cc2c(=O)[nH]c3ccccc3c2n1C 16.5%

From PubChem BioAssay AID2391 (Southern Research Specialized Biocontainment Screening …, 2010)
